Laboratory results from publication PMC9911399, “Two distinct binding modes provide the RNA-binding protein RbFox with extraordinary sequence specificity”.
Substitutions are numbered along the chain they refer to; changes in the protein carry UniProt numbers. In all, about 16,000 sequences were measured (“ka relative to ugcaugu”: median about 0.096, highest 2% from about 0.35 on). The sample holds the highest values, similar sequences and a random draw of the others, so the mix is not that of the screen.

T1: RBFOX1 RRM RbFoxmut (Fox-RRM*) (Homo sapiens, UniProt Q9NWB1 109-208, R118D;E147R;N151S;E152T)
T1 sequence: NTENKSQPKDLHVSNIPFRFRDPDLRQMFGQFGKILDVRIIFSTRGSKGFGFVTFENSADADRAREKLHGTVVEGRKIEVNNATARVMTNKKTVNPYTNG

B1: UAUCAUA (DNA:RNA)
RNA: GGGAGACCGGAAUUCAGAUUGUCCUAUCAUAUUAAAUCCCGUCGUAGCCACCA
DNA 1: CAATCTGAATTCCGGTCTCCC
DNA 2: TGGTGGCTACGACGGGATT
B2: GAAGCUA (DNA:RNA)
RNA: B1 RNA with U25G, U27A, C28G, A29C
DNA 1: CAATCTGAATTCCGGTCTCCC
DNA 2: TGGTGGCTACGACGGGATT
B3: CAGCUCU (DNA:RNA)
RNA: B1 RNA with U25C, U27G, A29U, U30C, A31U
DNA 1: CAATCTGAATTCCGGTCTCCC
DNA 2: TGGTGGCTACGACGGGATT
B4: GUAUCAG (DNA:RNA)
RNA: GGGAGACCGGAAUUCAGAUUGUCCGUAUCAGUUAAAUCCCGUCGUAGCCACCA
DNA 1: CAATCTGAATTCCGGTCTCCC
DNA 2: TGGTGGCTACGACGGGATT
B5: AGUCGCC (DNA:RNA)
RNA: B1 RNA with U25A, A26G, A29G, U30C, A31C
DNA 1: CAATCTGAATTCCGGTCTCCC
DNA 2: TGGTGGCTACGACGGGATT
B6: UCGGAGC (DNA:RNA)
RNA: B1 RNA with A26C, U27G, C28G, U30G, A31C
DNA 1: CAATCTGAATTCCGGTCTCCC
DNA 2: TGGTGGCTACGACGGGATT
B7: AACUUUG (DNA:RNA)
RNA: B4 RNA with G25A, U26A, A27C, C29U, A30U
DNA 1: CAATCTGAATTCCGGTCTCCC
DNA 2: TGGTGGCTACGACGGGATT
B8: CUUAUGU (DNA:RNA)
RNA: B4 RNA with G25C, A27U, U28A, C29U, A30G, G31U
DNA 1: CAATCTGAATTCCGGTCTCCC
DNA 2: TGGTGGCTACGACGGGATT
B9: AGGUAUC (DNA:RNA)
RNA: B1 RNA with U25A, A26G, U27G, C28U, A31C
DNA 1: CAATCTGAATTCCGGTCTCCC
DNA 2: TGGTGGCTACGACGGGATT
B10: AAGUAUG (DNA:RNA)
RNA: B1 RNA with U25A, U27G, C28U, A31G
DNA 1: CAATCTGAATTCCGGTCTCCC
DNA 2: TGGTGGCTACGACGGGATT
B11: AAGUAUC (DNA:RNA)
RNA: B1 RNA with U25A, U27G, C28U, A31C
DNA 1: CAATCTGAATTCCGGTCTCCC
DNA 2: TGGTGGCTACGACGGGATT
B12: AGGUAGC (DNA:RNA)
RNA: B4 RNA with G25A, U26G, A27G, C29A, A30G, G31C
DNA 1: CAATCTGAATTCCGGTCTCCC
DNA 2: TGGTGGCTACGACGGGATT
B13: AGGUAUG (DNA:RNA)
RNA: B4 RNA with G25A, U26G, A27G, C29A, A30U
DNA 1: CAATCTGAATTCCGGTCTCCC
DNA 2: TGGTGGCTACGACGGGATT
B14: CGUAUGU (DNA:RNA)
RNA: B1 RNA with U25C, A26G, C28A, A29U, U30G, A31U
DNA 1: CAATCTGAATTCCGGTCTCCC
DNA 2: TGGTGGCTACGACGGGATT
B15: AAGUAAA (DNA:RNA)
RNA: B1 RNA with U25A, U27G, C28U, U30A
DNA 1: CAATCTGAATTCCGGTCTCCC
DNA 2: TGGTGGCTACGACGGGATT
B16: CAUAUGU (DNA:RNA)
RNA: B1 RNA with U25C, C28A, A29U, U30G, A31U
DNA 1: CAATCTGAATTCCGGTCTCCC
DNA 2: TGGTGGCTACGACGGGATT
B17: CGGUAUG (DNA:RNA)
RNA: B4 RNA with G25C, U26G, A27G, C29A, A30U
DNA 1: CAATCTGAATTCCGGTCTCCC
DNA 2: TGGTGGCTACGACGGGATT
B18: GGUAUCG (DNA:RNA)
RNA: B4 RNA with U26G, A27U, U28A, C29U, A30C
DNA 1: CAATCTGAATTCCGGTCTCCC
DNA 2: TGGTGGCTACGACGGGATT
B19: CCCGGUA (DNA:RNA)
RNA: B1 RNA with U25C, A26C, U27C, C28G, A29G
DNA 1: CAATCTGAATTCCGGTCTCCC
DNA 2: TGGTGGCTACGACGGGATT
B20: GCUACCU (DNA:RNA)
RNA: B4 RNA with U26C, A27U, U28A, A30C, G31U
DNA 1: CAATCTGAATTCCGGTCTCCC
DNA 2: TGGTGGCTACGACGGGATT
B21: CCGCCGU (DNA:RNA)
RNA: B4 RNA with G25C, U26C, A27G, U28C, A30G, G31U
DNA 1: CAATCTGAATTCCGGTCTCCC
DNA 2: TGGTGGCTACGACGGGATT
B22: AUGCGAA (DNA:RNA)
RNA: B4 RNA with G25A, A27G, U28C, C29G, G31A
DNA 1: CAATCTGAATTCCGGTCTCCC
DNA 2: TGGTGGCTACGACGGGATT
B23: CUGUCGA (DNA:RNA)
RNA: B4 RNA with G25C, A27G, A30G, G31A
DNA 1: CAATCTGAATTCCGGTCTCCC
DNA 2: TGGTGGCTACGACGGGATT
B24: AAGGGCC (DNA:RNA)
RNA: B1 RNA with U25A, U27G, C28G, A29G, U30C, A31C
DNA 1: CAATCTGAATTCCGGTCTCCC
DNA 2: TGGTGGCTACGACGGGATT
B25: CUCUACC (DNA:RNA)
RNA: B4 RNA with G25C, A27C, C29A, A30C, G31C
DNA 1: CAATCTGAATTCCGGTCTCCC
DNA 2: TGGTGGCTACGACGGGATT
B26: UAGCGCA (DNA:RNA)
RNA: B1 RNA with U27G, A29G, U30C
DNA 1: CAATCTGAATTCCGGTCTCCC
DNA 2: TGGTGGCTACGACGGGATT
B27: GUUAUGA (DNA:RNA)
RNA: B4 RNA with A27U, U28A, C29U, A30G, G31A
DNA 1: CAATCTGAATTCCGGTCTCCC
DNA 2: TGGTGGCTACGACGGGATT
B28: UCGUCCG (DNA:RNA)
RNA: B4 RNA with G25U, U26C, A27G, A30C
DNA 1: CAATCTGAATTCCGGTCTCCC
DNA 2: TGGTGGCTACGACGGGATT
B29: GGUAUGA (DNA:RNA)
RNA: B1 RNA with U25G, A26G, C28A, A29U, U30G
DNA 1: CAATCTGAATTCCGGTCTCCC
DNA 2: TGGTGGCTACGACGGGATT
B30: GUCCUCG (DNA:RNA)
RNA: B4 RNA with A27C, U28C, C29U, A30C
DNA 1: CAATCTGAATTCCGGTCTCCC
DNA 2: TGGTGGCTACGACGGGATT
B31: CGUAUGA (DNA:RNA)
RNA: B1 RNA with U25C, A26G, C28A, A29U, U30G
DNA 1: CAATCTGAATTCCGGTCTCCC
DNA 2: TGGTGGCTACGACGGGATT
B32: UCGUAUG (DNA:RNA)
RNA: B1 RNA with A26C, U27G, C28U, A31G
DNA 1: CAATCTGAATTCCGGTCTCCC
DNA 2: TGGTGGCTACGACGGGATT

Target: T1, RBFOX1 RRM RbFoxmut (Fox-RRM*)
Assay: EMSA; HiTS-Eq, 1 nM pool, 10 min; buffer printed only for the single-RNA assays: 10 mM Tris pH 7.5, 150 mM NaCl, 3.4 mM EDTA, 0.001% NP-40, 30 C
Settings: tags: His6 N-terminal (pET28a); label: 5' 32P
Summary of the method: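 Purified wild-type or mutant RbFox RRM at increasing concentrations was equilibrated with 1 nM of 5′-radiolabelled RNA carrying 7 randomized nucleotides for 10 min in 50 µL. Unbound RNA was separated by 8% native PAGE and sequenced. Relative association constants came from read-count changes of each RNA species compared with the control reaction, normalised to the cognate motif.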

Row | Binder | binding signal
1 | B1 | 0.0784 KA relative to UGCAUGU
2 | B2 | 0.0968 KA relative to UGCAUGU
3 | B3 | 0.0953 KA relative to UGCAUGU
4 | B4 | 0.229 KA relative to UGCAUGU
5 | B5 | 0.0636 KA relative to UGCAUGU
6 | B6 | 0.0837 KA relative to UGCAUGU
7 | B7 | 0.0853 KA relative to UGCAUGU
8 | B8 | 0.158 KA relative to UGCAUGU
9 | B9 | 0.191 KA relative to UGCAUGU
10 | B10 | 0.498 KA relative to UGCAUGU
11 | B11 | 0.151 KA relative to UGCAUGU
12 | B12 | 0.114 KA relative to UGCAUGU
13 | B13 | 1.01 KA relative to UGCAUGU
14 | B14 | 0.554 KA relative to UGCAUGU
15 | B15 | 0.124 KA relative to UGCAUGU
16 | B16 | 0.149 KA relative to UGCAUGU

Row | Binder | binding signal
17 | B17 | 0.885 KA relative to UGCAUGU
18 | B18 | 0.348 KA relative to UGCAUGU
19 | B19 | 0.111 KA relative to UGCAUGU
20 | B20 | 0.0731 KA relative to UGCAUGU
21 | B21 | 0.133 KA relative to UGCAUGU
22 | B22 | 0.131 KA relative to UGCAUGU
23 | B23 | 0.0775 KA relative to UGCAUGU
24 | B24 | 0.148 KA relative to UGCAUGU
25 | B25 | 0.0729 KA relative to UGCAUGU
26 | B26 | 0.124 KA relative to UGCAUGU
27 | B27 | 0.206 KA relative to UGCAUGU
28 | B28 | 0.0959 KA relative to UGCAUGU
29 | B29 | 0.468 KA relative to UGCAUGU
30 | B30 | 0.114 KA relative to UGCAUGU
31 | B31 | 0.258 KA relative to UGCAUGU
32 | B32 | 0.87 KA relative to UGCAUGU
